DAX1 inh-1: inhibits human nuclear receptor DAX1; P51843; HEK293 Gal4-DAX1 luciferase reporter, luminescence; inhibition, % at 6.75 µM; 0.99% of 340,000 active; AID 504766;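 active = inhibition above the mean over all tested compounds plus 3 SD, cut at about 4.2% in these data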;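 note: 0% = DAX1-transfected cells with DMSO and 100% = empty-vector control cells with DMSO; inhibition shows as a rise in luminescence from relieved DAX1 repression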
hgDAF-12 ag: activates the H. glycines DAF-12 receptor ligand-binding domain; HEK293 GAL4-hgDAF12 UAS-luciferase reporter, agonist luminescence; normalized to butyrate control; activation, % at 6.8 µM; 1.8% of 370,000 active; AID 687014;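 active = activation above a cutoff set at the mean of all screened compounds plus 3 SD, cut at about 10% in these data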;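 note: 0% = DMSO wells and 100% = sodium butyrate wells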
ssDAF-12 act: activates DAF-12 receptor from parasite S. stercoralis; AID 652126; 1% of 370,000 active; HEK293 ssDAF-12/GRIP1 lit1-tk-luc reporter, luminescence; % of 3 µM dafachronic acid response; activation, % at 6.8 µM;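 active = activation above the mean over all tested compounds plus 3 SD, cut at about 0.9% in these data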;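 note: 0% = DMSO-only wells and 100% = 3 µM delta7-dafachronic acid wells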
hcDAF-12 act: activators of H. contortus DAF-12 nuclear receptor; AID 652067; HEK293 hcDAF-12 lit1-tk-luc reporter, luminescence; 0% DMSO, 100% Δ7-dafachronic acid; 1.4% of 370,000 active; activation, % at 6.8 µM;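 active = activation above the mean of all tested compounds plus 3 SD, cut at about 5.5% in these data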;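 note: 100% = response to 3 µM Δ7-dafachronic acid high control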
DAX1 inh-2: DAX1 (NR0B1) inhibition, primary screen; inhibition, % at 6.8 µM; HEK293T StAR-luciferase reporter, SF-1/DAX-1 repression relief; 1.1% of 370,000 active;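 active = inhibition above the mean over all tested compounds plus 3 SD, cut at about 3.6% in these data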;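 note: 0% = DAX-1 cells with DMSO and 100% = cells lacking DAX-1 with DMSO; higher inhibition means more luminescence from relief of DAX-1 repression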
DAX1 inh confirm: confirmation of human DAX1 (NR0B1) inhibitors; shares compounds with DAX1 inh-2; HEK293T StAR-promoter luciferase reporter, SF-1/DAX-1 repression; inhibition, % at 6.8 µM; 87% of 2,400 active; AID 652134;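 active = inhibition above the average of every tested compound plus 3 SD, cut at about 3.8% in these data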;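 note: 0% = DAX-1 cells with DMSO and 100% = no DAX-1 control cells with DMSO; active compounds raise luminescence by relieving repression of the StAR reporter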
Target sequence (P51843 whole entry, looked up): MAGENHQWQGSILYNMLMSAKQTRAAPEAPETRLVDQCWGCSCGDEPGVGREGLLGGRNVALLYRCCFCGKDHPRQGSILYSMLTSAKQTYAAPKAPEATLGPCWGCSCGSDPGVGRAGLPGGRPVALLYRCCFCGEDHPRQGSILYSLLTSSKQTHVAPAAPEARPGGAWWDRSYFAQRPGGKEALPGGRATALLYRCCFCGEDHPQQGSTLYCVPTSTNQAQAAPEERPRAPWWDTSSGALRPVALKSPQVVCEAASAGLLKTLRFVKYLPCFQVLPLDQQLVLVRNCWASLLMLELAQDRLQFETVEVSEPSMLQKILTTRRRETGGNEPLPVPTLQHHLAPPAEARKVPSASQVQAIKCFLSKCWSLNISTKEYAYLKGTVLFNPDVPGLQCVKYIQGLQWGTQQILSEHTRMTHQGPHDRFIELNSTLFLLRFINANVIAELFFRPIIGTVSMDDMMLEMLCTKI
SF1 mutant ctr: nonselective inhibitor or artifact in SF-1 mutant DAX1 counter-screen; shares compounds with DAX1 inh-2; HEK293 StAR-luciferase, SF-1 AF2 mutant, luminescence; inhibition, % at 6.8 µM; 78% of 2,400 active; AID 652136;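 active = inhibition above the mean of all tested compounds plus 3 SD, cut at about 3% in these data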;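 note: 0% = DAX-1 transfected cells with DMSO and 100% = cells without DAX-1 with DMSO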
Starred values were filed as active, the others as inactive; · = no result shown. The list is not random: actives were taken first. Their share in the collection is about 4.1%.

SMILES	DAX1 inh-1	hgDAF-12 ag	ssDAF-12 act	hcDAF-12 act	DAX1 inh-2	DAX1 inh confirm	SF1 mutant ctr
CNS(=O)(=O)c1cccc(C(=O)NCC2(N3CCCCC3)CCCCC2)c1	0	-1	-1	2	0	·	·
CCN(N=O)c1ccc(C=C2C=Cc3ccccc32)cc1	3	19*	0	5.8*	6.6*	9.3*	5.7*
O=C(NCCc1ccccc1)OCc1cn(-c2c(F)cccc2F)nn1	·	0	-1	-1	0	·	·
Cc1ccc(NC(=O)NCCN2C(=O)C3C4C=CC(C4)C3C2=O)cc1 (stereo unspecified)	5.8*	10	-1	6.5*	5.1*	13*	6.1*
O=C(c1ccc(CS(=O)c2ccccc2Cl)o1)N1CCN(C2CCCCC2)CC1 (stereo unspecified)	1	-1	0	-1	6.9*	5.8*	-5
COc1ccc(C(=O)NCC(=O)OCC(=O)Nc2ccc(C)c(S(=O)(=O)N(C)C)c2)cc1OC	0	-2	-1	0	0	·	·
COc1ccc(-c2ccc(SCC(=O)N3CC(=O)Nc4ccccc43)nn2)cc1	1	2	-1	-1	0	·	·
Cc1cc(OCc2cc(C(=O)N3CCCCCC3)no2)cc(C)c1Cl	1	8	1	4	5.5*	7.1*	4.1*
C/C=C/c1ccc2c(c1)O[C@@H](CN(C)C(=O)c1ccc(F)cc1)[C@@H](C)CN([C@H](C)CO)S2(=O)=O	1	-2	-1	-2	4.8*	-1	4.4*
Cc1ccc(NC(=O)CSCC(=O)NCc2ccco2)cc1	0	1	-1	-2	0	·	·
Brc1ccccc1OCCOc1cccc2cccnc12	0	-1	-1	0	1	·	·
COCCNC(=O)c1cc(S(=O)(=O)N(C)C2CCCCC2)ccc1Cl	1	2	-1	0	-1	·	·
CCOC(=O)CSC1=C(C#N)C(c2ccc(C)o2)CC(=O)N1 (stereo unspecified)	0	-5	0	1	5.6*	17*	-6
COc1cc(C)ccc1OCc1cc(C(=O)N2CCCCCCC2)no1	1	9	1	2	4.6*	5.4*	3.5*
CCCc1cc(CN(C)C(=O)CC2C(=O)NCCN2Cc2ccccc2C)[nH]n1 (stereo unspecified)	0	0	-1	3	0	·	·
COCC(=O)N/N=C\c1ccccc1OC/C=C/c1ccccc1	1	11*	-1	1	8.1*	4	4.8*
COc1ccc(NC(=O)CCC(=O)c2cccs2)c(OC)c1	3	·	·	·	·	·	·
CCCCn1c(N)c(N(C)C(=O)c2ccc(Br)o2)c(=O)[nH]c1=O	0	1	-1	1	4.6*	0	2
O=C(Nc1ccc(Nc2ccccc2)cc1)c1ccc(Cl)cc1Cl	·	2	-1	-1	-1	·	·
COC(=O)[C@]12C[C@H](CC(=O)N3CCC(c4ccccc4)CC3)C(=O)N(Cc3cccc4ccccc34)C1=C[C@H](C1CCCC1)O[C@@H]2C	·	4	-1	1	-1	·	·
Cc1ccc(NC(=O)CCS(=O)(=O)c2ccccc2)c(C)c1	·	-1	0	-2	0	·	·
Cc1ccc(NC(=O)c2ccc3c(c2)OCCO3)nc1	-1	12*	0	1	6.1*	3	1
FC(F)(F)c1ccccc1Cc1c(-c2ccc(Cl)cc2)nc2ccc(Cl)cn12	·	12*	1	1	4.8*	4.1*	3.8*
CCN(CC(=O)Nc1ccc2c(c1)OCCO2)C(=O)CCc1ccccc1Cl	0	-1	-1	1	-2	·	·
COc1ccc(-c2cc3ccc(OCC(C)=O)cc3oc2=O)cc1	3	11*	0	5.8*	9.8*	6.5*	4.5*
SMILES	DAX1 inh-1	hgDAF-12 ag	ssDAF-12 act	hcDAF-12 act	DAX1 inh-2	DAX1 inh confirm	SF1 mutant ctr
Cc1ccc(S(=O)(=O)N2CC(CBr)=CCC2c2ccccc2)cc1 (stereo unspecified)	·	2	-1	-1	2	·	·
COc1ccccc1C(=O)NC(=S)NNC(=O)c1sc2ccccc2c1Cl	1	0	0	3	0	·	·
O=C(N/N=C/c1ccc2cccnc2c1)c1ccco1	1	12*	0	3	5.0*	14*	7.2*
Cc1ccc(-c2nc3ccc(Cl)cn3c2CC2CCCCC2)cc1	·	13*	0	7.1*	4.8*	8.5*	5.5*
CC(=O)c1c(C)[nH]c(C(=O)OCc2nc3ccsc3c(=O)[nH]2)c1C	2	12*	0	1	7.1*	4.7*	3.2*
COc1ccc(CCNC(=O)c2c(N)[nH]c(C(=O)c3ccccc3)c2-c2ccc(N(C)C)cc2)cc1	·	0	-2	-3	·	·	·
CCOc1cccc(C(=O)Nc2nnc(-c3ccco3)s2)c1	-1	11*	1	5	5.0*	15*	5.1*
O=c1cc(N2CCN(c3ccccc3Cl)CC2)[nH]c(=O)n1Cc1ccc(F)cc1	3	-1	-1	3	0	·	·
O=C(Cc1ccc(Cl)cc1Cl)OCC(=O)N1CCCCC1	-1	-1	-1	-1	0	·	·
CC(=O)N(C)c1ccc(C=C2C=Cc3ccccc32)cc1	0	6	0	6.2*	4.9*	3	-2
O=C(Nc1cccc(-c2csc(Nc3ccc(Cl)cc3)n2)c1)c1ccccc1	1	-1	-1	3	-1	·	·
COc1ccc(C(C)=O)cc1Cn1c(C)c(C(=O)NCc2cccc(C(F)(F)F)c2)sc1=O	·	-3	-2	0	0	·	·
C=CCC1CCCCC12NC(=O)N(c1ccccc1)N2 (stereo unspecified)	-2	3	-1	1	0	·	·
CCCCn1c(N)c(N(C(=O)CSc2nncn2-c2ccccc2C)C2CCCC2)c(=O)[nH]c1=O	1	-4	-1	-1	1	·	·
CC(C)C[C@@H]1COc2cc(F)ccc2S(=O)(=O)N1C	·	2	-1	-2	-1	·	·
Cc1nn(Cc2c(F)c(F)c(F)c(F)c2F)c(C)c1NC(=O)c1ccc(COc2ccccc2Cl)cc1	-1	-3	-2	0	-1	·	·
ClCCn1cnc2c(SCc3ccccc3)ncnc21	-4	-2	-1	1	7.5*	-1	-6
O=C(Nc1nc(-c2ccc3c(c2)OCCO3)cs1)C1CCCC1	5.8*	8	-1	5	4.7*	12*	3.9*
Cc1ccccc1/C=N/NC(=O)c1ccc(-n2cnnn2)cc1	0	3	-1	1	0	·	·
Cc1ccc(C(=O)Nc2ccc3c(c2)OCO3)o1	1	10	1	3	2	·	·
NC(=O)CSc1oc(-c2ccco2)nc1S(=O)(=O)c1ccc(Br)cc1	0	·	·	·	·	·	·
C/C(=N/NC(=O)c1ccoc1C)c1ccc(NC(=O)C2CCCC2)cc1	2	15*	0	6.0*	6.1*	5.3*	4.2*

Assay outcomes: PubChem, The Scripps Research Institute Molecular Screening Center
